These results are taken from PubChem BioAssay.

For assay [1], the system named is Plasmodium falciparum Sir2 (PF13_0152, Sir2A). As to the kind of experiment: Plasmodium falciparum Sir2A binding compounds – biochemical, small-molecule microarray, 635 nm fluorescence, primary screen (AID 1098).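 Note: score merges spot fluorescence intensity with its signal-to-noise ratio.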 Particulars: fluorescence 635 nm, higher = more signal.
A short description of assay [2]: probe aDKK1 binding to arrayed compounds – biochemical, biotinylated probe, 635/667 nm fluorescence, primary screen (AID 1099).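 Note: score merges 667nm spot fluorescence with signal to noise across triplicate slides.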 The following applies: small-molecule microarray, higher = more signal.
Assay [3] can be described thus: probe aCHRDL2 binding to arrayed compounds – biochemical, biotinylated probe, 635/667 nm fluorescence, primary screen (AID 1100). Particulars: small-molecule microarray, higher = more signal.
Assay [4] in a line: change in splice reporter luminescence, either direction, cell-based, HEK293, spliceosome inhibition project, primary screen (AID 1101).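 Note: HEK293 cells carrying a splicing-competent luciferase reporter gene; test concentration not given here.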 The following applies: HEK293 splicing luciferase reporter, 24 h, higher = more signal, called active from +8 up or from −8 down. (In general: In a reporter assay the amount or activity of a reporter protein is the signal.)
For assay [5], the target named is Fibroblast growth factor 10 (Homo sapiens) (UniProt O15520). As to the kind of experiment: compounds binding fibroblast growth factor 10 – biochemical, small-molecule microarray, 635 nm fluorescence, primary screen (AID 1102). The following applies: FGF10 binding, fluorescence 635 nm, higher = more signal.
The subject of assay [6] is glycogen synthase kinase-3 (GSK3A per assay name; protocol says GSK3B). As to the kind of experiment: compounds binding glycogen synthase kinase-3 – biochemical, small-molecule microarray, 635 nm fluorescence, GSK3A, primary screen (AID 1103). Note: the record names both GSK3A and GSK3B. The following applies: fluorescence 635 nm, higher = more signal.
The target in assay [7] is Epidermal growth factor receptor (Homo sapiens) (UniProt P00533). As to the kind of experiment: compounds binding epidermal growth factor receptor – biochemical, small-molecule microarray, 635 nm fluorescence, primary screen (AID 1104).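 Note: score merges 667 nm emission intensity with spot signal to noise over triplicate slides.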 Particulars: EGFR binding, higher = more signal.
The target of assay [8] is Follistatin-related protein 3 (Homo sapiens) (UniProt O95633). As to the kind of experiment: compounds binding follistatin-related protein 3 – biochemical, small-molecule microarray, 635 nm fluorescence, primary screen (AID 1105).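 Note: score merges emission near 667 nm and signal to noise per printed spot across three slides.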 The following applies: FSTL3 binding, higher = more signal.
For assay [9], the target named is Dickkopf-related protein 1 (Homo sapiens) (UniProt O94907). As to the kind of experiment: small molecules binding DKK1 protein – biochemical, small-molecule microarray, 635 nm fluorescence scan, primary screen (AID 1106).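 Note: score merges emission near 667 nm with signal to noise over three replicate slides.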 The following applies: higher = more signal.
Assay [10] deals with Inhibin beta A chain (activin A). The assay is described as follows: small molecules binding activin A – biochemical, small-molecule microarray, 635 nm fluorescence scan, primary screen (AID 1107).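 Note: mouse activin A protein probed at 4.33 µg/mL on printed slides; score merges bound-protein fluorescence near 667 nm with spot signal-to-noise.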 Particulars: INHBA, higher = more signal.
The test system of assay [11] is Human papillomavirus type 1a protein E7 (residues 44-93). As to the kind of experiment: small molecules binding HPV E7 44-93 – biochemical, small-molecule microarray, residues 44-93, 635 nm fluorescence, primary screen (AID 1108).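 Note: E7 fragment applied at 1 µg/mL in TBST for 1 h at 4 C; score combines spot fluorescence with its signal to noise ratio.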 Particulars: fluorescence 635 nm, higher = more signal.
Assay [12] is described as follows: hepatitis C replication reporter changes, two-sided – Huh7 cells, luciferase reporter, HCV replication inhibitor project, primary screen (AID 1109).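 Note: huh7 hepatoma cells harbouring a luciferase neomycin HCV replicon reporter; luciferase luminescence as measure of HCV replicon replication; test concentration not given here.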 Particulars: Huh7 HCV replicon luciferase reporter, 48 h; higher = more signal.
In assay [13] the target is Left-right determination factor 2 (Homo sapiens) (UniProt O00292). The assay is described as follows: small molecules binding LEFTY2 protein – biochemical, small-molecule microarray, 635 nm fluorescence scan, primary screen (AID 1110). Particulars: higher = more signal.
Assay [14] concerns the target Calmodulin-1 (Homo sapiens) (UniProt P0DP23). The assay is described as follows: small molecules binding calmodulin-1 with EGTA – biochemical, small-molecule microarray, Cy5-labelled CALM1, profiling panel (AID 1111).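 Note: labelled calmodulin applied in Tris saline Tween buffer holding calcium plus EGTA and DTT.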 Particulars: Cy5-CALM1 binding fluorescence, higher = more signal.
Assay [15] has the same target. As to the kind of experiment: small molecules binding Ca-loaded calmodulin-1 – biochemical, small-molecule microarray, Cy5-labelled CALM1, plus calcium, artefact control for SMM control-protein annotation, profiling panel (AID 1112).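 Note: score merges spot fluorescence with signal to noise from triplicate slides.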 Particulars: Cy5-CALM1 binding fluorescence, higher = more signal.
The nature of assay [16]: probe aWnt5a binding to arrayed compounds – biochemical, biotinylated probe, 635/667 nm fluorescence, primary screen (AID 1113).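 Note: score merges 667 nm fluorescence intensity with signal-to-noise per printed feature.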 Particulars: small-molecule microarray, higher = more signal.
Assay [17] in a line: probe aShh binding to arrayed compounds – biochemical, biotinylated probe, 635/667 nm fluorescence, primary screen (AID 1114).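 Note: probe is biotin-labelled aShh protein from a stem cell growth factor screen; measures binding of labelled protein to compounds printed on the slide; score merges feature fluorescence at 667 nm with signal-to-noise.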 Particulars: small-molecule microarray, higher = more signal.
Assay [18] can be described thus: probe aNog binding to arrayed compounds – biochemical, biotinylated probe, 635/667 nm fluorescence, primary screen (AID 1115).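 Note: probe is biotinylated aNog protein used at 0.15 µg/mL for 1 h at 4 C; z-score combines 667 nm fluorescence of each spot with its signal to noise.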 Particulars: small-molecule microarray, higher = more signal.
The target of assay [19] is Torsin-1A-interacting protein 1 (Homo sapiens) (UniProt Q5JTV8). As to the kind of experiment: compound microarray binding of lysate hLAP1 – cell lysate, small-molecule microarray, COS7 lysate, 635/667 nm fluorescence, primary screen (AID 1116). The following applies: 635 nm fluorescence, higher = more signal.
The target in assay [20] is Alpha-bungarotoxin (Bungarus multicinctus) (UniProt P60615). As to the kind of experiment: compounds binding labelled alpha-BTX control protein – biochemical, small-molecule microarray, Alexa647 label, 635/667 nm fluorescence, artefact control for SMM control protein annotation, profiling panel (AID 1117). Particulars: alpha-BTX-A647 binding fluorescence, higher = more signal.

The structures appear in SMILES notation. The source made the active and inactive calls.

Chain of Torsin-1A-interacting protein 1 (Homo sapiens) (Q5JTV8 whole entry, looked up): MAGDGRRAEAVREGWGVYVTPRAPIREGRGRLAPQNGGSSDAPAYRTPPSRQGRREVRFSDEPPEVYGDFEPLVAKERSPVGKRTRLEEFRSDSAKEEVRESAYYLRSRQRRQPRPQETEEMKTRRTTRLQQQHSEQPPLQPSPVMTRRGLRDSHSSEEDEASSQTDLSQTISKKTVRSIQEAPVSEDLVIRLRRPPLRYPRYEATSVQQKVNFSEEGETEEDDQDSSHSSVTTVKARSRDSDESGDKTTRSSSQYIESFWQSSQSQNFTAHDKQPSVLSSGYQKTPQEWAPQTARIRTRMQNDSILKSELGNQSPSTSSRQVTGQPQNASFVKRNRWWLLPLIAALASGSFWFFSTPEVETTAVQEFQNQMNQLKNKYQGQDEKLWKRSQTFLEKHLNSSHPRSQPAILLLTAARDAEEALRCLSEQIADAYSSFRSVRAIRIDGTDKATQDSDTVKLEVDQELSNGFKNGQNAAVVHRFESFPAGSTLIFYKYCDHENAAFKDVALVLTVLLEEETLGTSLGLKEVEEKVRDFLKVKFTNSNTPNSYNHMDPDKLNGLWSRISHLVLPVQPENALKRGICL
Chain of Fibroblast growth factor 10 (Homo sapiens) (O15520 whole entry, looked up): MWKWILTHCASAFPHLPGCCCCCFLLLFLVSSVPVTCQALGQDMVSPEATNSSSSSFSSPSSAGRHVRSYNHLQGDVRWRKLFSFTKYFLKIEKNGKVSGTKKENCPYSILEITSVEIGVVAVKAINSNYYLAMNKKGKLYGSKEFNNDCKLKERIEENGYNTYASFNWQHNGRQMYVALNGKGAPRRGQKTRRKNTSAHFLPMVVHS
Chain of Follistatin-related protein 3 (Homo sapiens) (O95633 whole entry, looked up): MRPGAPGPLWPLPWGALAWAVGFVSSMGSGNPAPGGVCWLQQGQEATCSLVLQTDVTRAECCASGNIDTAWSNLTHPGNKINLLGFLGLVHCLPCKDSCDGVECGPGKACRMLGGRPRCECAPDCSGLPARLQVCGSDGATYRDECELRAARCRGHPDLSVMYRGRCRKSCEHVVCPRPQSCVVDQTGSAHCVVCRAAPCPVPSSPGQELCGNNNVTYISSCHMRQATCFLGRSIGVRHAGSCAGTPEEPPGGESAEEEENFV
Chain of Alpha-bungarotoxin (Bungarus multicinctus) (P60615 whole entry, looked up): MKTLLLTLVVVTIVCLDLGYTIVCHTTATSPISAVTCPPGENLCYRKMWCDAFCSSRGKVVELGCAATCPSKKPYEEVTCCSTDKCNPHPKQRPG
Chain of Dickkopf-related protein 1 (Homo sapiens) (O94907 whole entry, looked up): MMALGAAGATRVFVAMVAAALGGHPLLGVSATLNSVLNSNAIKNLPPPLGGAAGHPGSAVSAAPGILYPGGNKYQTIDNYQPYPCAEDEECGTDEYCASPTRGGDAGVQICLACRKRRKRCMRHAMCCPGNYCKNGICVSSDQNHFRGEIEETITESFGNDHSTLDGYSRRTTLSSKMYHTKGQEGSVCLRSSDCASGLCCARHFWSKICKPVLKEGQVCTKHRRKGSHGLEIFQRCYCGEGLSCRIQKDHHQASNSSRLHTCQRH
Chain of Epidermal growth factor receptor (Homo sapiens) (P00533 whole entry, looked up): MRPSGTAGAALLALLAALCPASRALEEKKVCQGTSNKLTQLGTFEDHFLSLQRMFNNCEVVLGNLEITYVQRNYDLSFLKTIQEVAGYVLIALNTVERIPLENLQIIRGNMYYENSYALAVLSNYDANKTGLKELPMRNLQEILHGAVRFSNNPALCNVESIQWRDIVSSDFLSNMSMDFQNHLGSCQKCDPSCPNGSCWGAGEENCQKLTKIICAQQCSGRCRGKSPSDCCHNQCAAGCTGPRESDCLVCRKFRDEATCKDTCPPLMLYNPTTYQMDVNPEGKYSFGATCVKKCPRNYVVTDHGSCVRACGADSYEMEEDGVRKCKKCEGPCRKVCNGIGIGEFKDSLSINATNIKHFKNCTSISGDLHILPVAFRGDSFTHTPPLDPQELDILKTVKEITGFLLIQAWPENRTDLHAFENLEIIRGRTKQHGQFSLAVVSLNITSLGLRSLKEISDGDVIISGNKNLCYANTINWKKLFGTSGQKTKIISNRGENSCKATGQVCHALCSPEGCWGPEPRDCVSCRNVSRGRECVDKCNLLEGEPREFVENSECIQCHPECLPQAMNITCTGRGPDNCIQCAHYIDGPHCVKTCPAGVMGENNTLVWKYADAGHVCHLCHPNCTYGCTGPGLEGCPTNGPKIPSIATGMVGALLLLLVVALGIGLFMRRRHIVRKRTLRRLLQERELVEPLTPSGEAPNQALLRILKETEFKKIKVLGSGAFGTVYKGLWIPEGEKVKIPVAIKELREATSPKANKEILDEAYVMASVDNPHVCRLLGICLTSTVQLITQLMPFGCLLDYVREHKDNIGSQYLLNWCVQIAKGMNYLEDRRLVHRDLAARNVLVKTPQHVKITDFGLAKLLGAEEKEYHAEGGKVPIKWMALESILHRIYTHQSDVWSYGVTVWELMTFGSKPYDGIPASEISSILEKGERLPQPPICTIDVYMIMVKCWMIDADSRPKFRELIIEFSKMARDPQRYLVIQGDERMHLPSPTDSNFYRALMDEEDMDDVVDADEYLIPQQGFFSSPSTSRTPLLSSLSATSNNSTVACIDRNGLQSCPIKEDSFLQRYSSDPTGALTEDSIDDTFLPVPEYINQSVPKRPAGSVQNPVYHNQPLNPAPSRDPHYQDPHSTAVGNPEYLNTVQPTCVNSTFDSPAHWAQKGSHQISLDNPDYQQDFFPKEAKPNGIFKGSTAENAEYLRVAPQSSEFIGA
Chain of Left-right determination factor 2 (Homo sapiens) (O00292 whole entry, looked up): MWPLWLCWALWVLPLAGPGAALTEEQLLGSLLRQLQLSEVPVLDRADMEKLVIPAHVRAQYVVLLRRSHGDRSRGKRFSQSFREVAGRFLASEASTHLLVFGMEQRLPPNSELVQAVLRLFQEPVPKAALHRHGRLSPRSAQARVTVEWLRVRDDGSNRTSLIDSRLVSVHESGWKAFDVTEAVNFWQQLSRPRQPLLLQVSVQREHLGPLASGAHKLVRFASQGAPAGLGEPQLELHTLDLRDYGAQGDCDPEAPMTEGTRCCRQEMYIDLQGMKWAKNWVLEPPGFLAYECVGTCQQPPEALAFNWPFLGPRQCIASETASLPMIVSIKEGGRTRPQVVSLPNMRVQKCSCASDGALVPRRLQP

Regarding `C=C[C@H](C)[C@@H](OC(=O)Nc1ccc(OC)cc1)c1ccc(O)c2ccccc12`, the composite z-score in assay [1] is 0.408; in [2] it was -0.398; in [3] it was -0.083; in [5] it was -0.117; in assay [6] it was -0.177; in assay [7], -0.568. Also, the composite z-score was 0.386 in assay [8]; 0.209 in assay [9]; 0.722 in assay [10]; -0.626 in assay [11]; -0.239 in [13]; -0.582 in assay [14]. Moreover, the composite z-score in [15] is -0.461; in assay [16], -0.178; in assay [17], 0.318; in assay [18], 0.152; in assay [19], 0.534; in [20], -0.177. The z-score in assay [4] is 2.41 (inactive); in assay [12] it was -3.43.

For `COC(=O)[C@@]1(Cc2ccccc2)[C@H]2c3cc(C(=O)N4CCCC4)n(Cc4ccc(S(C)(=O)=O)cc4)c3C[C@H]2CN1C(=O)c1ccccc1`, the composite z-score in assay [1] amounted to 0.525; in assay [2], 1.52; in [3], 1.03; in assay [5], 0.387; in [6], 1.18; in assay [7], 0.679. The composite z-score turned out to be 0.94 in assay [8]; 0.222 in [9]; 1.3 in assay [10]; 0.97 in assay [11]; 0.711 in [13]; 2.61 in [14]. Moreover, the composite z-score in assay [15] is 1.35; in assay [16] it was -0.0965; in assay [17], -0.34; in assay [18], -0.232; in assay [19], 1.86; in assay [20], 0.863. Further, the z-score in [4] was -1.18 (inactive); in assay [12] it was -2.02.

Turning to `COc1cc(Br)cc(C(O)C2C=CC3C(=O)N(C)C(=O)C3N2N2CCCCC2)c1OC` (stereo not given), the composite z-score in assay [1] was 0.787; in assay [2], 0.655; in assay [3] it was 0.895; in assay [5] it was -0.582; in assay [6], -0.524; in assay [7], -1.23. Moreover, the composite z-score in assay [8] was -1.06; in [9] it was -1.26; in assay [10], 0.613; in [11], 0.207; in assay [13] it was -1.31; in [14] it was -0.104. The composite z-score was 0.315 in assay [15]; -0.0735 in assay [16]; 0.304 in [17]; 0.69 in assay [18]; 1.09 in assay [19]; -0.251 in assay [20]. For the same compound, the values for the z-score in assay [4] and in assay [12] were 1.09 (inactive) and -0.0024, respectively.

Consider `C[N+](C)(C)CCCCNC(=O)[C@@H]1C[C@@H]2C(=O)N[C@@H](Cc3ccccc3)C(=O)N2[C@@H]1c1cccc(OCCO)c1`, for which the composite z-score in assay [1] was 1.32; in [2], -0.0907; in [3], 0.361; in assay [5] it was 0.849; in [6] it was -0.494; in [7], -0.35. Besides, the composite z-score in assay [8] is 0.683; in assay [9], 1.49; in assay [10] it was -0.15; in [11], -1.03; in assay [13], 0.633; in assay [14], -0.985. For the same compound, the composite z-score was 0.18 in assay [15]; -0.178 in [16]; -0.0146 in [17]; -0.12 in [18]; 0.0849 in [19]; -0.671 in assay [20]. The figures for the z-score in [4] and in assay [12] were -0.379 (inactive) and -0.759, respectively.

Regarding `CCCCCCc1nc(-c2ccc(OC)nc2)cc2c1[Si](C(C)C)(C(C)C)O[C@H]2c1ccccc1`, the composite z-score in assay [1] is 1.33; in assay [2], -0.0653; in assay [3], -0.459; in assay [5] it was 0.289; in assay [6], -0.0539; in [7], 0.31. Also, the composite z-score was 0.633 in assay [8]; 0.117 in [9]; 0.318 in assay [10]; -0.103 in assay [11]; 0.28 in assay [13]; -0.0918 in [14]. Besides, the composite z-score in assay [15] was 0.176; in [16] it was -0.176; in assay [17] it was 0.108; in assay [18], -0.234; in assay [19] it was -0.476; in assay [20] it was 0.0237. In addition, the figures for the z-score in assay [4] and in assay [12] were -0.0107 (inactive) and -0.657, respectively.

Turning to `COc1ccc([Si](C)(C)[C@@H]2[C@@H](CCO)O[C@]3(C(=O)N(Cc4ccc(N(C=O)c5ccccc5)cc4)c4ccccc43)[C@H]2C)cc1`, the composite z-score in assay [1] is 0.724; in assay [2], 0.116; in assay [3], 0.605; in assay [5] it was 0.224; in [6] it was -0.157; in [7], -0.049. Further, the composite z-score is 0.218 in [8]; -0.013 in assay [9]; 1.1 in assay [10]; 0.121 in assay [11]; 0.0196 in assay [13]; 1.32 in assay [14]. The composite z-score is 0.973 in assay [15]; -0.0203 in [16]; 0.385 in assay [17]; 0.286 in [18]; 0.419 in assay [19]; 1.62 in assay [20]. For the same compound, the z-score was -1.38 (inactive) in assay [4] and -4.67 in [12].
